GPR151 ag = activators of human GPR151, primary screen, cell-based, PathHunter beta-arrestin, luminescence | activation, % at 11.2 µM | 650,000 compounds, 1% hits | PathHunter beta-arrestin GPR151 cells | G-protein coupled receptor 151 (Homo sapiens), Q8TDV0; in the data active means activation above about 4.9%;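 further: 0% = median of compound wells and 100% = cells with positive control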
Target sequence (Q8TDV0 whole entry, looked up): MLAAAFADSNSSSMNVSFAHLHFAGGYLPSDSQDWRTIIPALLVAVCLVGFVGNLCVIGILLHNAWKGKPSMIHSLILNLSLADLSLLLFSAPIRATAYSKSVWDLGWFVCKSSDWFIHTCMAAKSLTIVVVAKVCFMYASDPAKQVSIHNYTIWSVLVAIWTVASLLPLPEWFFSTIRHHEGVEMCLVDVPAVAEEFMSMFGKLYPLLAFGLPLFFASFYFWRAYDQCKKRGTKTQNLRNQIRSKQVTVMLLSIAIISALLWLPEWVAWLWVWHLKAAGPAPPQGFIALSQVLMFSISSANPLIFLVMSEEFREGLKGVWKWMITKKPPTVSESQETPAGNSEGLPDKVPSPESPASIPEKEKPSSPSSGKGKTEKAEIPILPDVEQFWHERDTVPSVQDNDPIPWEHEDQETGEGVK
TEAD-YAP block = TEAD-YAP interaction inhibition, primary screen, TEAD-YAP interaction inhibitor project, luminescence, HEK-TIYL cells | 640,000 compounds, 1.4% hits | inhibition, % at 9.12 µM | AID 1259422, 2018 | TEAD-Gal4/YAP UAS-luciferase luminescence; in the data active means inhibition above about 32%;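 further: 0% = median of test compound wells and 100% = reference inhibitor wells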
FBW7 activator = FBW7 E3 ligase activators, primary screen, biochemical, AlphaScreen, human. F-box/WD repeat-containing protein 7 (Homo sapiens), Q969H0. AlphaScreen FBW7–phospho-cyclin E peptide binding, activator screen. normalized activity (activation), % at 26.1 µM. 650,000 compounds, 0.13% hits. AID 1259310, 2017; in the data active means normalized activity above about 1.9%;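 further: purified mutant Fbw7 with reduced substrate affinity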
MITF primary = MITF inhibitors, primary screen, biochemical, AlphaScreen, human. Microphthalmia-associated transcription factor (Homo sapiens), O75030. AlphaScreen MITF homodimerization, bead proximity signal. inhibition, % at 2.6 µM. 650,000 compounds, 0.91% hits; in the data active means inhibition above about 50%;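 further: 0% = vehicle wells with protein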
Starred values were filed as active, the others as inactive. Rows were chosen to be rich in hits. Some 3.5% of all compounds tested hit in one or more screens of this group.

SMILES | GPR151 ag | TEAD-YAP block | FBW7 activator | MITF primary
O=C1O/C(=C\C=C2/OC(=O)c3ccccc32)c2ccccc21 | -1.0 | 5.5 | 1.0 | -9.9
CC(=O)Nc1nc(-c2ccc3c(c2)CCN3C(C)=O)c(C)s1 | -0.7 | 52.9* | 0.9 | -11.8
N#Cc1c(NC(=O)COc2cccc3ccccc23)sc2c1CCCC2 | 1.5 | -10.8 | 2.0* | 15.3
O=C(c1ccncc1)N1CCN(C(=O)c2ncoc2-c2ccc3ccccc3c2)CC1 | 1.9 | -4.5 | 0.0 | -15.2
CNC(=O)c1ccccc1Nc1cc(Nc2ccc(N3CCOCC3)cc2)ncc1C(F)(F)F | -0.2 | 75.1* | -0.3 | 0.2
CC1=CC(C)(C)N(S(=O)(=O)c2ccc(Cl)cc2)c2ccccc21 | 0.2 | 55.0* | -0.2 | 0.6
CC1=CC(C)C(COC(=O)CN2CCOCC2)C(C)C1 (centres undefined) | -0.1 | -4.4 | 0.1 | 15.4
Cc1c(C(=O)N2CCN(Cc3ccccc3)CC2)sc2ncnc(N3CCN(c4ccccn4)CC3)c12 | 2.9 | 36.5* | -0.3 | -9.8
O=C(NCCc1ccccc1)c1cc(S(=O)(=O)N2CCc3ccccc32)ccc1Sc1ccc(F)cc1 | 0.1 | -0.7 | -0.1 | -4.5
O=C(O)c1cc(O)c(O)c(O)c1 | 0.5 | 0.8 | -0.2 | 76.3*
O=C(CSc1ccc(-c2ccccn2)nn1)Nc1ccc(Br)cc1 | 0.5 | -6.4 | -0.1 | 4.3
COCCNCCCCOc1c(C)cccc1C(C)(C)C | -0.2 | -5.6 | 0.0 | 26.4
CCN(CC)C(=O)c1ccc2nc(NC(=O)c3ccc(OC(C)=O)cc3)sc2c1 | -8.2 | 77.9* | 2.0* | 10.5
O=C(CSc1ccc(-c2ccccn2)nn1)N1CCN(c2ccccc2)CC1 | -0.6 | 7.1 | -1.6 | 8.9
O=C(CSc1ccccn1)c1cc2ccccc2oc1=O | -0.6 | -33.9 | -0.1 | 10.6
O=C(/C=C/Nc1ccc(Br)cc1F)c1ccccc1 | -2.1 | 83.7* | 0.1 | -2.7
O=S(=O)(Nc1ncccn1)c1ccc(NC(=S)NCCN2CCCCC2)cc1 | -0.2 | 17.1 | 0.1 | 9.0
Cc1c(Cl)cccc1NC(=O)C1CCCN(c2nnc(N3CCCC3=O)s2)C1 (centres undefined) | -2.1 | -1.8 | 0.0 | -4.2
CNC(=O)c1ncccc1Nc1cc(Nc2ccc3c(c2)NC(=O)C3)ncc1C(F)(F)F | -0.7 | -8.4 | 0.1 | 8.0
O=C(c1cc(C(=O)C2CC2)cc(C(=O)C2CC2)c1)C1CC1 | 1.9 | 10.2 | -0.1 | -1.8
O=C1CC(c2ccc3c(c2)OCO3)c2ccc3ccccc3c2N1 (centres undefined) | 1.9 | 11.7 | -0.2 | 11.8
CCOC(=O)c1cccc(NC2C=CS(=O)(=O)C2)c1 (centres undefined) | 1.9 | 62.9* | -0.5 | -6.4
O=[N+]([O-])c1ccc(N2CCN(S(=O)(=O)c3ccc(Br)cc3)CC2)c(Cl)c1 | -0.1 | 5.8 | -0.1 | 13.9
O=c1oc2ccccc2cc1-c1cn2c(n1)sc1ccccc12 | 0.4 | 79.9* | 0.1 | -4.4
CC1Cn2c(nnc2-c2cccc([N+](=O)[O-])c2)S1 (centres undefined) | -0.2 | 12.4 | -0.3 | 5.9
SMILES | GPR151 ag | TEAD-YAP block | FBW7 activator | MITF primary
Nc1cccc(-c2cccc(C(=O)NCc3cccnc3)c2)c1 | -1.8 | -0.1 | 0.1 | 8.9
CC[n+]1c(/C=C(/C)OC)sc2ccccc21 | -0.6 | 33.5* | 0.0 | 3.0
CCN1CCN(C(=O)c2ccc3c(c2)N(Cc2ccc(F)cc2)C(=O)CS3=O)CC1 (centres undefined) | -0.3 | -1.8 | 0.8 | 15.6
COc1ccc(-n2ncc3c(NC(C)(C)C)ncnc32)cc1 | 0.9 | 36.1* | 0.0 | 3.6
O=C(Nc1ccc(-c2cn[nH]c2)cc1)OCc1ccccc1 | -0.6 | -13.9 | -0.1 | 0.4
Cc1cc(NC(=O)COc2ncnc3cc([N+](=O)[O-])ccc23)no1 | 0.9 | 0.8 | -0.2 | 9.3
CC(=O)c1cccc(NC(=O)CSc2ccc(-c3ccccn3)nn2)c1 | -4.4 | 4.5 | -2.0 | 46.5
CCC(=O)N1CCc2cc(-c3nc(NC(C)=O)sc3C)ccc21 | 0.6 | 80.0* | 0.1 | 7.3
CNCCCOc1ccc(C(C)(C)c2ccccc2)cc1 | 0.2 | -4.5 | -0.1 | 47.4
COc1ccc(Nc2nc(N)nc(CN3CCN(c4ccccn4)CC3)n2)cc1 | 0.0 | -7.4 | -0.2 | 9.2
O=C(Nc1nc2ccccc2[nH]1)c1ccc(=O)[nH]c1 | -8.6 | 1.9 | 0.2 | 7.8
CCc1ccc2sc(N3CCC(C(=O)NC4CCCC4)CC3)nc2c1 | 3.1 | 65.0* | -0.2 | -4.4
O=C(O)c1cc2c3c(c1)C1C=CCC1CN3CC1CC=CC21 (centres undefined) | 0.7 | 12.2 | 0.0 | 75.9*
Oc1c(C(c2ccc(C(F)(F)F)cc2)N2CCOCC2)ccc2cccnc12 (centres undefined) | 1.0 | 81.7* | -0.1 | 16.8
C=C1C(=O)OC23C1CCC(C)C2CCC1(C)OC13 (centres undefined) | 1.2 | 61.4* | 0.3 | -6.0
CN1CCN(/N=C/c2ccc(O)c(O)c2)CC1 | 2.1 | 8.4 | -0.1 | 79.3*
CCn1c(Sc2c(-c3ccccc3)c3ccccc3[nH]c2=O)nnc1-c1ccc(Cl)c(Cl)c1 | -1.0 | 0.3 | 0.2 | 9.5
CCNc1nc(Nc2ccc3c(c2)OCO3)c2ncn(C(C)C)c2n1 | -1.4 | -45.0 | -0.1 | 9.5
CCOc1ccc(Nc2nc(-c3cc(OC)c(OC)c(OC)c3)nc3ccccc23)cc1 | 0.3 | 39.6* | 0.0 | 1.0
C=CCN1/C(=C/c2cccc[n+]2C)Sc2ccccc21 | 1.5 | 77.2* | 0.0 | 4.7
Cc1ncn(-c2ccc(Nc3cc(-c4cnn(CCc5ccccc5)c4-c4ccc(F)cc4)ccn3)cc2)n1 | -0.3 | 33.6* | 0.2 | 24.3
CC(NC(=O)c1ccccc1F)C(c1cccs1)N1CCOCC1 (centres undefined) | -1.5 | 3.8 | 0.1 | 14.7
O=C1CCCN1CCCNc1nc(Nc2ncccn2)nc2c1ncn2-c1ccsc1 | 1.0 | -0.2 | -0.1 | -5.0
COc1cc(-c2cnc3c(NCc4cccs4)nccn23)cc(OC)c1OC | 0.2 | 38.3* | 1.9* | -1.5
CCc1nn2c3ccccc3n(C)c2c1C(=O)N/N=C/c1cccnc1 | 0.9 | 0.1 | -0.1 | 11.0
SMILES | GPR151 ag | TEAD-YAP block | FBW7 activator | MITF primary
O=C(Nc1cc(=O)[nH]c(=O)[nH]1)c1cc(Br)ccc1Cl | -1.0 | 54.1* | 0.3 | 14.2
Cc1c(C(=O)c2cccc(S(=O)(=O)N3CCCC3)c2)c2ccccn2c1CCC#N | 0.6 | 7.5 | 0.0 | -5.7
Cc1ccc(/C=N/NC(=O)c2cc(C(C)C)[nH]n2)cc1 | -0.3 | 36.0* | 0.2 | -3.3
CCN(CC)C(=O)C1CCCN(c2nc(Nc3ccccc3)c3ncn(-c4ccsc4)c3n2)C1 (centres undefined) | 0.0 | 33.3* | 0.0 | 11.0
Cc1cccc(C(C(=O)NC(C)(C)C)N(Cc2ccccc2)C(=O)c2csnn2)c1 (centres undefined) | -0.4 | 2.6 | -0.1 | -25.9
O=C1NC(=S)S/C1=C/c1cc(Br)c(Br)o1 | -1.1 | -2.4 | -0.5 | 50.6*
Nc1c(C(=O)N2CCOCC2)sc2nc(-c3ccccc3)cc(C(F)(F)F)c12 | -1.4 | -9.1 | 2.8* | 5.6
CCN(CC)C(=O)Nc1ccc2nc(-c3ccco3)c(-c3ccco3)nc2c1 | -0.3 | -0.8 | -0.7 | 73.0*
